Measurements from the supplement of paper PMC13172266.

test system: U2932 TK216-resistant clone 2; assay: cell proliferation relative to vehicle (% of vehicle); higher = less growth inhibition; conditions: 500 nM; 72 h
Summary of the method: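 A targeted inhibitor library of 348 compounds was tested on the ABC-DLBCL line U2932, both parental and two clones made resistant to an ETS-targeting agent by repeated exposure over almost a year. Cells were grown at 37°C and 5% CO2 in medium with 10% FBS, then treated at 500 nM or 50 nM for 72 h. MTT was added for 4 h, stopped with 25% SDS, and absorbance was read on a Cytation 3. Proliferation is reported as percent of proliferating cells relative to vehicle (DMSO).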

Row | Compound | cell proliferation
1 | CC(C)C[C@H](NC(=O)[C@H](CCc1ccccc1)NC(=O)CN1CCOCC1)C(=O)N[C@@H](Cc1ccccc1)C(=O)N[C@@H](CC(C)C)C(=O)[C@@]1(C)CO1 [Carfilzomib (PR-171)] | -4.13
2 | Cn1cc(-c2ccc3c(c2)CCN3C(=O)Cc2cccc(C(F)(F)F)c2)c2c(N)ncnc21 | 102
3 | Cc1cc(C(C)Nc2ccccc2)c2nc(N3CCOCC3)cc(=O)n2c1 (stereo unspecified) | 101
4 | Oc1nc(-c2ccc(C(F)(F)F)cc2)nc2c1CSCC2 | 108
5 | Cn1cnc([N+](=O)[O-])c1Sc1ncnc2[nH]cnc12 [Azathioprine] | 98.4
6 | Cn1cncc1[C@@](N)(c1ccc(Cl)cc1)c1ccc2c(c1)c(-c1cccc(Cl)c1)cc(=O)n2C [Tipifarnib] | 90.6
7 | CO[C@@H](C(=O)N1Cc2[nH]nc(NC(=O)c3ccc(N4CCN(C)CC4)cc3)c2C1)c1ccccc1 | 84
8 | CC(C)(C)c1cc(NC(=O)Nc2ccc(-c3cn4c(n3)sc3cc(OCCN5CCOCC5)ccc34)cc2)no1 [Quizartinib (AC220)] | 97.3
9 | O=C(NCCCNc1nc(Nc2cccc(NC(=O)N3CCCC3)c2)ncc1I)c1cccs1 | 98.8
10 | N#C/C(=C(/N)Sc1ccc(N)cc1)c1ccccc1C(F)(F)F | 98
11 | Oc1ccc(-c2nc(-c3ccc(F)cc3)c(-c3ccncc3)[nH]2)cc1 | 105
12 | COc1ccc(F)c(F)c1C(=O)c1cnc(NC2CCN(S(C)(=O)=O)CC2)nc1N | 53.5
13 | Cc1nc(-c2ccc(OCC(C)C)c(C#N)c2)sc1C(=O)O [Febuxostat] | 110
14 | COc1cccc(-c2cc(F)ccc2C2Cc3nc(N)nc(C)c3C(=O)N2)n1 (stereo unspecified) | 4.81
15 | CC(C)C(=O)Nc1ccc([N+](=O)[O-])c(C(F)(F)F)c1 [Flutamide] | 87.2
16 | CN(C)CCOc1ccc(-c2nc(-c3ccncc3)c(-c3ccc4c(c3)CC/C4=N\O)[nH]2)cc1 | 89.5
17 | Nc1nc(F)nc2c1ncn2[C@@H]1O[C@H](COP(=O)(O)O)[C@@H](O)[C@@H]1O [Fludarabine Phosphate] | 110
18 | COc1ccc(C2=N[C@@H](c3ccc(Cl)cc3)[C@@H](c3ccc(Cl)cc3)N2C(=O)N2CCNC(=O)C2)c(OC(C)C)c1 [Nutlin-3a] | 102
19 | CCS(=O)(=O)N1CC(CC#N)(n2cc(-c3ncnc4[nH]ccc34)cn2)C1 | 118
20 | CCc1nc(-c2cccc(C)c2)c(-c2ccnc(NC(=O)c3ccccc3)c2)s1 | 97.7
21 | CNCc1ccc(-c2[nH]c3cc(F)cc4c3c2CCNC4=O)cc1 | 94.9
22 | CCCCOc1c(C(=O)c2c(F)cc(C)cc2F)c[nH]c2nncc1-2 | 59.3
23 | CC[C@H](NC(=O)[C@H](C)NC)C(=O)N1C[C@@H](O)C[C@H]1Cc1c(-c2[nH]c3cc(F)ccc3c2C[C@@H]2C[C@H](O)CN2C(=O)[C@H](CC)NC(=O)[C@H](C)NC)[nH]c2cc(F)ccc12 [Birinapant] | 100
24 | O=C(/C=C/c1ccc(CN(CCO)CCc2c[nH]c3ccccc23)cc1)NO [LAQ824 (Dacinostat)] | 5.42
25 | COc1ccc(-n2c(SCCCN3C(=O)c4cccc5cccc(c45)C3=O)nnc2-c2ccncc2)cc1 | 97.3
26 | CO[C@H]1C[C@@H]2CC[C@@H](C)[C@@](O)(O2)C(=O)C(=O)N2CCCC[C@H]2C(=O)O[C@H]([C@H](C)C[C@@H]2CC[C@@H](O)[C@H](OC)C2)CC(=O)[C@H](C)/C=C(\C)[C@@H](O)[C@@H](OC)C(=O)[C@H](C)C[C@H](C)/C=C/C=C/C=C/1C [Rapamycin (Sirolimus)] | 62.1
